Shown are actives, neighbours in structure and some others; about 22% of the full set was active somewhere.
Shiga inhibitor = A qHTS for Small Molecule Inhibitors of Shiga Toxin; Vero cells, Shiga toxin protein synthesis inhibition reporter; inhibition, % at 38.7 µM; 290,000 tested, 9.2% active; AID 2315, 2010; in the data active = inhibition mostly above about 28%, no sharp cut-off; inactive = mostly below about 43%
Pf growth 96h = Primary qHTS for delayed death inhibitors of the malarial parasite plastid, 96 hour incubation. Potency, µM (highest dose often 28.7 µM), hits mostly inhibitors. 320,000 tested, 6.9% active. AID 504834, 2011. P. falciparum luciferase reporter growth, 96 h
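Two-generation exposure (96 h) targets delayed-death phenotype. Reporter parasites carrying integrated firefly luciferase, in red cells at 2% hematocrit and 0.05% parasitemia final, kept at 37 C, 5% CO2; luminescence loss indicates inhibition.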
Pf growth 48h = Primary qHTS for delayed death inhibitors of the malarial parasite plastid, 48 hour incubation; P. falciparum luciferase growth in erythrocytes, 48 h; Potency, µM (doses to about 28.7 µM), usual class: inhibitors; 310,000 tested, 5.9% active; AID 504832, 2011
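Read-out is firefly luciferase luminescence from an integrated reporter in P. falciparum, so falling signal marks reduced parasite growth. Infected erythrocytes were at 2% hematocrit and 0.1% parasitemia (final) in Albumax-supplemented RPMI 1640.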
LmPK inh = qHTS Assay for Inhibitors of Leishmania Mexicana Pyruvate Kinase (LmPK); Q27686; purified LmPK, Kinase-Glo ATP luminescence, 1 h; Potency, µM (titrated, usually from 57.5 µM), usual class: inhibitors; 290,000 tested, 0.37% active; AID 1721, 2009
Target sequence (Q27686 whole entry, looked up): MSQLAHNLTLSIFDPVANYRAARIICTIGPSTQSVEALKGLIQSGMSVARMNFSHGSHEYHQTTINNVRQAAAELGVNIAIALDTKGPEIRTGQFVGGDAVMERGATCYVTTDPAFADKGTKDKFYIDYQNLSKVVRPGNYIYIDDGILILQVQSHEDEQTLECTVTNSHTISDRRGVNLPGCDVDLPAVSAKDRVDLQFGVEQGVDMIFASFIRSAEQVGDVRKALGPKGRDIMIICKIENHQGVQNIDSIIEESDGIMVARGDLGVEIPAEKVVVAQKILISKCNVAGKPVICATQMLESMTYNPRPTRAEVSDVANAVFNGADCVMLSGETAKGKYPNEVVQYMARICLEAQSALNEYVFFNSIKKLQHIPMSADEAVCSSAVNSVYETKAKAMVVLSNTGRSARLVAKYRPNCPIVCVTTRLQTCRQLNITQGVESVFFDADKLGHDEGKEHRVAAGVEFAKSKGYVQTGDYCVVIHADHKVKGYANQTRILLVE
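ATP generated from ADP (0.1 mM) and PEP (0.5 mM) by 0.1 nM LmPK over 1 h at room temperature (pH 7.2 imidazole buffer) was detected by coupled luciferase luminescence. Values were normalized to uninhibited and no-enzyme wells.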
Cycloheximide cs = Cycloheximide Counterscreen for Small Molecule Inhibitors of Shiga Toxin | cell reporter, cycloheximide protein synthesis inhibition counterscreen | max response, % | 300,000 tested, 12% active; in the data active = max response mostly above about 13%, no sharp cut-off; inactive = mostly below about 14%; also: read at 38.3 µM for the half of the compounds with a filed dose
Numbers stand for hits; i = inactive; ? = inconclusive; nt = not tested or not shown; ! = repeats disagree; [ ] = remark or other dose. Unless noted, calls follow the shape of the dose curve; as a rule, active = well fitted inhibition curve with a large enough effect; inconclusive = small, poorly fitted or top-dose-only effect, or another doubt; inactive = no such curve, though single readings can be large or run the other way.

SMILES	Shiga inhibitor	Pf growth 96h	Pf growth 48h	LmPK inh	Cycloheximide cs
CCOc1ccccc1CN1CCNC(=O)C1CC(=O)NCCCn1cccn1 (stereo not given)	i	12µM	i	i	i
CC(C)CN(CC(C)C)CC(O)COc1ccccc1Br (stereo not given)	i	3.29µM	?	i	i
CCc1cc2c(=O)[nH]cnc2s1	i	i	i	i	i
O=C(Oc1ccnc2cc(Cl)ccc12)N1CCCCCC1	i	?	nt	i	i
C#CC[N+](C)(C)C(C#Cc1ccccc1)CC=C (stereo not given)	i	5.86µM	9.28µM	i	i
CCCC(C(=O)N(C)CC(=O)Nc1ccc(N2CCOCC2)cc1)c1ccccc1 (stereo not given)	nt	?	i	nt	nt
Cc1[nH]c2ccc(Cl)cc2c(=O)c1CN1CCCC1	i	i	i	i	i
N#Cc1ccc(NC(=O)Cn2cnc(S(=O)(=O)N3CCCC3)c2)cc1	i	i	i	i	i
CC(C)c1ccc(/C=N/NC(=O)c2ccccc2Cl)cc1	107.2	?	i	i	45.9
Cc1ccc(NC(=O)C(C)Sc2nc(=O)cc(N)n2-c2ccccc2)cc1 (stereo not given)	i	i	nt	i	i
O=C(CC1C(=O)NCCN1CC1CCCCC1)NCc1ccc(F)cc1F (stereo not given)	41	?	i	i	20
Cn1c(=O)oc2cc(NC(=O)CCl)ccc21	i	6.57µM	5.22µM	i	i
Cc1cnc(C(=O)OCc2nc3ccsc3c(=O)[nH]2)cn1	nt	i	i	nt	nt
COc1cc(N=C2C(=O)N3c4c(cccc42)C(C)=CC3(C)C)cc(OC)c1	i	?	?	i	i
COc1ccc2ncc(S(=O)(=O)c3ccccc3)c(N3CCN(c4ccccc4)CC3)c2c1	i	13.1µM	7.38µM	i	i
CCc1cc2c(SCC(=O)c3ccc(C)cc3)ncnc2s1	i	?	i	i	i
COc1ccc(N=N/C(=C\O)C(=O)c2cccs2)cc1	58.0	i	i	i	39.1
O=C(Cn1cnc2ccccc21)Nc1ccc(SC(F)F)cc1	i	i	i	i	i
COc1ccc(/C=N\NC(=O)c2nn(C)cc2Cl)cc1CN1CCOCC1	i	i	i	i	i
CCN(CC(=O)NC1CCS(=O)(=O)C1)Cc1nc2c(Br)cc(Br)cc2c(=O)[nH]1 (stereo not given)	i	i	i	i	i
Cc1ccc(NC(=O)c2cc(F)c(F)cc2Cl)nc1	48.6	i	i	i	58.2
COc1ccc(Cc2nnc(SCC(=O)Nc3cc(Cl)ccc3C)[nH]c2=O)cc1	nt	i	i	nt	nt
Cc1ccc(NC(=O)COc2ccccc2CNC(C)(C)CC(C)(C)C)cc1	i	nt	7.4µM	i	i
COc1ccc(OCC(=O)Nc2c(C(=O)N3CCN(C)CC3)oc3ccccc23)cc1	i	9.28µM	i	i	i
O=C1c2ccccc2C(=O)N1SC1CCCCC1	i	i	i	i	i
SMILES	Shiga inhibitor	Pf growth 96h	Pf growth 48h	LmPK inh	Cycloheximide cs
COC(=O)c1ccc(CN2CCN(CCc3ccccc3)C(CCO)C2)cc1 (stereo not given)	i	i	?	i	i
Cc1cc(C(=O)Nc2ccc(Br)cn2)sc1C	nt	i	i	nt	nt
CCCn1nnc(NC(=O)c2cccc(Cl)c2)n1	i	i	i	i	i
Cc1c(NC(=S)NC(=O)c2cccc3ccccc23)cccc1C(=O)O	i	?	i	i	i
Cc1c(OCC(=O)NCCCN2CCCC2=O)ccc2c3c(c(=O)oc12)CCCC3	i	18.5µM	?	i	i
O=C(/C=C/c1ccco1)NC(=S)Nc1cc(-c2nc3ccccc3s2)ccc1Cl	94	i	i	i	58
N#CCC(CNc1ncc(C(F)(F)F)cc1Cl)OC(=O)c1ccc(Cl)cc1Cl (stereo not given)	i	2.3µM	2.9µM	i	i
CCc1ccc(-c2nn(Cc3ccccc3)cc2C=O)cc1	90	i	i	i	50
Nc1nonc1C(=Nc1ccccc1)NO	i	?	i	i	i
O=C(O)CCNC(=O)/C(=C\c1ccco1)NC(=O)c1ccco1	i	i	i	i	i
CCC(CC)C(=O)Nc1nnc(S(=O)(=O)Nc2ccccc2C)s1	i	i	i	i	i
Cn1cc(Cl)c(C(=O)N/N=C/c2ccc(OS(=O)(=O)c3ccccc3)cc2)n1	i	9.3µM	?	i	i
Cc1nc(C(=O)Nc2ccccc2)sc1C(=O)Nc1ccccc1	78.6	i	i	i	40.1
CCCCOC(=O)n1c(=O)oc2ccccc21	i	?	i	i	26.3
O=C(c1cc(COc2ccc(F)cc2F)on1)N1C[C@H]2CC[C@H]1C2	101	i	i	i	52
O=C(Nc1ccccc1C(F)(F)F)N1CCN(c2ccc3nnc(-c4ccc(F)cc4)n3n2)CC1	i	?	12µM	i	i
COc1ccc(C(=O)NCCn2ccc3ccccc32)cc1OC	i	i	i	i	18
C[C@H](NC(=O)c1nc[nH]c1C(=O)N[C@@H](CCCCNC(=O)OC(C)(C)C)C(=O)OC(C)(C)C)c1ccccc1	i	?	10µM	i	i
CN(C(=O)COC(=O)CNC(=O)c1ccc(C(C)(C)C)cc1)c1c(N)n(Cc2ccccc2)c(=O)[nH]c1=O	nt	i	i	nt	nt
Cc1csc(=O)n1CCC(=O)OCC(=O)NNC(=O)c1ccccc1	nt	i	i	nt	nt
Cc1ccc(-n2c(N)cc(=O)nc2SCC(=O)NC2CCCCC2)cc1C	i	i	?	i	i
Cc1cc(OCC(=O)Nc2ccc(S(=O)(=O)N3CCN(C)CC3)cc2)ccc1Cl	i	12µM	4.1µM	i	i
CCOC(=O)CN1C(=O)C(C)(C)Oc2ccc(C(=O)NC(C)(C)CC)cc21	i	i	i	i	22
Nc1nc(SCC(=O)c2ccc(Oc3ccccc3)cc2)n[nH]1	i	i	i	i	29
CC(C)OCCCNC(=O)C(Cc1ccccc1)NS(=O)(=O)c1ccc2c(c1)CCC(=O)N2 (stereo not given)	i	i	i	i	i
Cc1nn2c(=O)cc(COC(=O)c3c(F)cccc3Cl)nc2s1	nt	?	i	nt	nt
Nc1ccc(-c2nnc(-c3ccc(N)cc3)o2)cc1	72.6	i	i[0.00184 µM]	i	48.4

From PubChem BioAssay
